The whole screen tested about 10,000 compounds, of which about 320 (3.2%) were called active. No stated cut-off is given here; in the data, active means CPE inhibition mostly above about 9.1% (no sharp cut-off); inactive means mostly below about 7.2%. The list comes from a sample in which actives are over-represented; it also holds similar structures and randomly drawn compounds.
Test: antivirals protecting cells from dengue CPE – CPE readout, HTS (AID 540333)
Settings: Dengue virus CPE inhibition in host cells, at 20 µM; stronger effect = higher value

Row | Compound | CPE inhibition
1 | CC(C)c1ccccc1NC(=O)COC(=O)Cc1c[nH]c2ccccc12 | inactive
2 | COC(=O)[C@H]1[C@H](CCc2ccccc2)NC(=O)N(Cc2ccccc2)[C@@H]1C | inactive
3 | CN(c1ccccc1)S(=O)(=O)c1ccc(Cl)c(C(=O)NCCc2c[nH]c3ccccc23)c1 | 2.39% (inactive)
4 | CCSc1nnc(CNC(=O)C23CC4CC(CC(C4)C2)C3)n1Cc1ccccc1 | 0.79% (inactive)
5 | CC(C)(C)c1ccc(-c2ccc3c(c2)S(=O)(=O)c2ccccc2C3=O)cc1 | 2.16% (inactive)
6 | COc1ccc(NC(=S)Nc2ccc(OCc3ccccc3)cc2)c(OC)c1 | 5.78% (inactive)
7 | COc1ccc(NC(=O)Nc2cccc([N+](=O)[O-])c2)cc1Cl | 0.865% (inactive)
8 | O=C(CN1C(=O)/C(=C\C=C\c2ccccc2)SC1=S)Nc1ccc(F)cc1 | 1.02% (inactive)
9 | CN(C)/N=C/c1ccc(Sc2ccc([N+](=O)[O-])cc2[N+](=O)[O-])o1 | 2.35% (inactive)
10 | COc1ccc(-c2c(-c3cc(OC)cc(OC)c3)n(C)c3ccc(-c4ccc(N(C)C)nc4)cc23)cc1 | 0.63% (inactive)
11 | Cc1ccc(-n2nnnc2SC(C(=O)c2c[nH]c3ccccc23)c2ccccc2)cc1 (centres undefined) | inactive
12 | Cc1ccc(NC(=O)CSc2nc(N)c3c4c(sc3n2)CSC(C)(C)C4)cc1 | 16.2% (active)
13 | NS(=O)(=O)c1ccc(NC(=S)N2CCN(c3cccc(Cl)c3)CC2)cc1 | 1.62% (inactive)
14 | C=CC[C@]12CCc3sccc3C1N(c1ccc(C(=O)OCC)cc1)C2=O (some centres undefined) | 19.9% (active)
15 | O=Cc1ccc(OC2OCCOC2Oc2ccc(C=O)cc2)cc1 (centres undefined) | 15.4% (active)
16 | O=C(CN1CCN(c2ccccc2)CC1)Nc1ccccc1Sc1ccccc1 | 15.7% (active)
17 | CCOC(=O)c1c(C)[nH]c(C2=NNC(=Nc3ccc(OCC)cc3)SC2)c1C | 13.2% (active)
18 | COc1ccc(/C=C/C(=O)c2cc(F)ccc2OC(=O)c2ccccc2C)cc1OC | inactive
19 | O=C(c1cnn(C(=O)COc2ccc(Cl)cc2)c1)c1ccccc1O | inactive
20 | Cc1ccccc1C(=O)Nc1c2c(nc3ccccc13)CCCC2 | inactive
21 | COCCCN(C(=S)Nc1cc(Cl)cc(Cl)c1)C(C)c1ccncc1 (centres undefined) | 16.4% (active)
22 | COc1cc(NC(=S)NC(=O)CC(C)C)ccc1NC(=O)c1cc2ccccc2o1 | 0.02% (inactive)
23 | COC(=O)c1c(NC(=O)CC2Sc3ccc(C(F)(F)F)cc3NC2=O)sc(C)c1C (centres undefined) | 0.71% (inactive)

Row | Compound | CPE inhibition
24 | COc1ccc(NCc2nnc(SCC(=O)Nc3nc(-c4ccccc4)cs3)n2-c2ccccc2)cc1 | inactive
25 | CN(C)c1ccc(/C=N/NC(=S)NCc2ccco2)cc1 | 0.335% (inactive)
26 | O=C(Nc1nc(-c2cccs2)cs1)C1=COCCO1 | inactive
27 | Cc1ccc(CNC(=O)c2ccc3c(c2)S(=O)(=O)c2ccccc2C3=O)o1 | inactive
28 | COc1cc(NC(=O)CN2CCC(C)CC2)c(C)cc1[N+](=O)[O-] | inactive
29 | O=[n+]1cc(-c2ccccc2)n([O-])c2c1CCCCC2 | 0.81% (inactive)
30 | C#Cc1ccc([C@@H]2C=C(C(=O)O)O[C@H](OCC)[C@H]2CCCO)cc1 | 1.06% (inactive)
31 | CCc1nnc(N/N=C/c2cccs2)n1N | 2.18% (inactive)
32 | CN1CCN(C(=O)c2cnn3c(C(F)(F)F)cc(-c4cccs4)nc23)CC1 | inactive
33 | N#CC(C#N)=C1C=CC=CN1/C(=C\c1ccco1)C(=O)c1ccc(-c2ccccc2)cc1 | inactive
34 | CCOC(=O)[C@@H]1[C@H]2COc3ccc(Br)cc3[C@@H]2N2C(=O)N(c3ccc(OC)cc3)C(=O)[C@]12C | 1.7% (inactive)
35 | Cc1ccc(NS(=O)(=O)c2ccc3c(c2)C(=O)c2ccccc2C3=O)c(C)c1 | 4.82% (inactive)
36 | COc1ccc(OC)c(/C=C/C(=O)OCC(=O)Nc2cccc(Oc3ccccc3)c2)c1 | 0.45% (inactive)
37 | O=C(O)CCC(=O)Nc1ccccc1C(=O)NCc1ccccc1 | 1.71% (inactive)
38 | Cc1cc(C)nc(N/N=C/C2=C(N3CCOCC3)C(=C/c3ccccc3)/CC2)n1 | 9.78% (active)
39 | Cc1ccc(NC(=O)CNc2ccc(Cl)c(Cl)c2)cc1S(=O)(=O)N(C)C | 20.7% (active)
40 | CN(C)S(=O)(=O)n1cnc([C@@H]2[C@H]3C(=O)OC[C@@H]3C[C@@]23N=CN(Cc2ccccc2)C3=O)c1 | 0.215% (inactive)
41 | C[C@H](NS(=O)(=O)c1ccc(Cl)cc1)C(=O)OCC(=O)NC(=O)Nc1ccc2c(c1)OCCO2 | 0.475% (inactive)
42 | Cc1ccc(OCCSCc2nnc(NC(=O)Nc3cccc(Cl)c3)s2)cc1 | 5.79% (inactive)
43 | Cc1ccc(-n2[nH]c3c4c(ccc3c2=O)C(=O)c2ccccc2C4=O)cc1 | 17% (active)
44 | Cc1nc2ccccc2c(-c2ccccc2)c1CC(=O)O | 0.655% (inactive)
45 | CCN(Cc1ccccc1)c1ccc(/C=N/N=C(N)N)cc1 | inactive
46 | COc1ccc(C2CC(=O)C3=C(C2)Nc2ccccc2NC3c2coc3ccccc3c2=O)cc1OC (centres undefined) | 51.7% (active)

Row | Compound | CPE inhibition
47 | CC(=O)NS(=O)(=O)c1cccnc1Nc1cccc(Cl)c1C | 1.49% (inactive)
48 | O=C(N/N=C/c1cc(Cl)cc([N+](=O)[O-])c1O)NC12CC3CC(CC(C3)C1)C2 | 15.6% (active)
49 | N#C/C(=C\c1cccs1)c1nc2ccccc2[nH]1 | inactive
50 | CCOC(=O)c1cc(-c2ccccc2)sc1NC(=O)CC | inactive
51 | CC1CCCCC1NC(=S)NC(=O)c1ccccc1Br (centres undefined) | 0.915% (inactive)
52 | CSc1n[nH]c2nc3c(c(=O)n12)C1(CCCC1)Cc1ccccc1-3 | inactive
53 | NC(=O)CC[C@H](NC(=O)OCc1ccccc1)C(=O)OCc1ccc(Cl)cc1 | 0.15% (inactive)
54 | Cn1c(SCC(=O)N2c3ccccc3CCc3ccccc32)nnc1-c1cc2ccccc2cc1O | 11.1% (active)
55 | Cc1ccccc1NC(=O)C(=O)NC(C)CCc1ccccc1 (centres undefined) | inactive
56 | Cc1ccc(-n2c(SCC(=O)NCCN3C(=O)CSC3=O)nnc2-c2cccc(C)c2)cc1 | 0.355% (inactive)
57 | C[C@]1(C(=O)NCCc2c[nH]c3ccccc23)C=C[C@@H](Cc2ccccc2)N1C(=O)c1ccccc1 | 19.4% (active)
58 | CC(=O)Nc1ccc(OCC(O)CN2CCCCC2C)cc1 (centres undefined) | 0.255% (inactive)
59 | COc1ccc(NC(=O)CSc2ccccc2)cc1S(=O)(=O)N1CCCCC1 | inactive
60 | O=C(C[n+]1cccc(CNC(=O)c2ccc(OC(F)F)cc2)c1)Nc1cccc(C(F)(F)F)c1 | 0.165% (inactive)
61 | CSCCC(NC(=O)c1ccc(Cl)cc1)C(=O)OCC(=O)Nc1cc(Cl)ccc1C (centres undefined) | 0.1% (inactive)
62 | N#Cc1ccc(NC(=O)COC(=O)CCNS(=O)(=O)c2ccccc2)cc1 | inactive
63 | COc1cc(C2Nc3ccccc3C(=O)N2c2ccccc2)c(Br)cc1OCC(=O)O (centres undefined) | inactive
64 | CCCOP(=O)(c1ccc(N(C)C)cc1)C(Nc1ccccc1)c1ccc(N(C)C)cc1 (centres undefined) | 0.64% (inactive)
65 | CCCCNc1c(-c2ccc(-c3cccc(Cl)c3)cc2)nc2ccc(Cl)cn12 | 9.97% (active)
66 | N#Cc1ccsc1NC(=O)CN(Cc1ccccc1)Cc1ccccc1 | 9.87% (active)
67 | CCSc1ccc([C@@H]2[C@@H]3C(=O)N(C)C(=O)[C@@H]3[C@]3(C(=O)OC)CCCCN23)cc1 | inactive
68 | S=C1NCCOCCNC(=S)NCCOCCOCCOCCN1 | inactive
69 | COC(=O)CN1C(=S)N(Cc2ccccc2)C(=O)C1CC(=O)Nc1ccc(OC)cc1 (centres undefined) | inactive

Row | Compound | CPE inhibition
70 | COc1ccc(CN2C(=O)C(Cc3ccccc3)Nc3ncnc(N4CCCCC4)c32)cc1 (centres undefined) | 2.1% (inactive)
71 | COc1ccccc1-c1nnc(NC(=O)C2=COCCO2)o1 | 0.3% (inactive)
72 | O=C(CSc1nnc(CNC(=O)C23CC4CC(CC(C4)C2)C3)n1-c1ccccc1)Nc1ccc(F)cc1 | 6.17% (inactive)
73 | COc1ccc(C(=O)N[C@H](C(=O)Nc2nc3c(s2)CCCC3)C(C)C)cc1 | 18.9% (active)
74 | Cc1ccc(OCC(=O)NCC(=O)Nc2ccc(F)c(F)c2F)c([N+](=O)[O-])n1 | 0.32% (inactive)
75 | CS/C(=N\S(=O)(=O)c1cccs1)Nc1cccc(Cl)c1C | inactive
76 | COC(=O)Nc1nnc(/C=C/c2ccc(OC)cc2)s1 | 6.99% (inactive)
77 | CC(C)=NOC(=O)c1ccc(-c2ccccc2)cc1 | 0.26% (inactive)
78 | CCOC(=O)N1CCN(C(=O)c2ccc(-n3c(C)ccc3C)cc2)CC1 | 0.68% (inactive)
79 | S=C(N/N=C/c1ccc(Cl)cc1)N1CCOCC1 | inactive
80 | Cc1nn(CCC(N)=O)c2nc(-c3cccs3)cc(C(F)(F)F)c12 | inactive
81 | Cc1ccc(NC(=S)NCC(C)C)cc1 | inactive
82 | COc1cc(/C=C/C(=O)N(Cc2ccccc2)c2ccccn2)cc(OC)c1OC | inactive
83 | Cc1ccc(CN2C(=O)C(CC(C)C)Nc3ncnc(N4CCN(c5ccccn5)CC4)c32)cc1 (centres undefined) | 2.52% (inactive)
84 | Cc1cccc(N2CCN(C(=S)NCc3ccco3)CC2)c1C | 0.45% (inactive)
85 | N=C1SC(c2ccccc2)C(=O)N1c1ncc(Cc2ccccc2)s1 (centres undefined) | 0.6% (inactive)
86 | C[C@@]12C(=O)Nc3ccc(F)cc3C(=O)N1[C@H]1c3cc(Br)ccc3OC[C@@H]1[C@@H]2c1ccccc1 | 6.78% (inactive)
87 | CCCCc1nn2c(N)c(/C=C3\C=Nc4ccccc43)c(=O)nc2s1 | inactive
88 | Cc1ccc(S(=O)(=O)NCCC(=O)Nc2ccc(C)c(Cl)c2)cc1C | 12.8% (active)
89 | COc1ccc(/C=C(\C#N)C(=O)OCC(=O)Nc2c(C)cccc2C)cc1 | inactive
